An excerpt weighted towards active compounds, which were near 6.9% of everything screened.
PLK1 PBD inh: blocks phosphopeptide binding to human PLK1 polo-box domain. P53350. Plk1 PBD binding of FITC phosphopeptide, fluorescence polarization. Potency, µM, actives largely listed as inhibitors. actives 2.8% (n = 360,000). AID 720504; also: series mostly up to about 57 µM; nearly all actives have a fitted effect of over 65% in size
JMJD2A Tudor inh: inhibitors of human JMJD2A Tudor domain | AlphaScreen JMJD2A-Tudor / H3K4me3 peptide binding | Potency, µM (top dose mostly 114 µM), actives largely listed as inhibitors | actives 4.4% (n = 390,000) | AID 504339; also: nearly all actives have a fitted effect of over 50% in size
Target sequence (O75164 whole entry, looked up, the tested form may be a part): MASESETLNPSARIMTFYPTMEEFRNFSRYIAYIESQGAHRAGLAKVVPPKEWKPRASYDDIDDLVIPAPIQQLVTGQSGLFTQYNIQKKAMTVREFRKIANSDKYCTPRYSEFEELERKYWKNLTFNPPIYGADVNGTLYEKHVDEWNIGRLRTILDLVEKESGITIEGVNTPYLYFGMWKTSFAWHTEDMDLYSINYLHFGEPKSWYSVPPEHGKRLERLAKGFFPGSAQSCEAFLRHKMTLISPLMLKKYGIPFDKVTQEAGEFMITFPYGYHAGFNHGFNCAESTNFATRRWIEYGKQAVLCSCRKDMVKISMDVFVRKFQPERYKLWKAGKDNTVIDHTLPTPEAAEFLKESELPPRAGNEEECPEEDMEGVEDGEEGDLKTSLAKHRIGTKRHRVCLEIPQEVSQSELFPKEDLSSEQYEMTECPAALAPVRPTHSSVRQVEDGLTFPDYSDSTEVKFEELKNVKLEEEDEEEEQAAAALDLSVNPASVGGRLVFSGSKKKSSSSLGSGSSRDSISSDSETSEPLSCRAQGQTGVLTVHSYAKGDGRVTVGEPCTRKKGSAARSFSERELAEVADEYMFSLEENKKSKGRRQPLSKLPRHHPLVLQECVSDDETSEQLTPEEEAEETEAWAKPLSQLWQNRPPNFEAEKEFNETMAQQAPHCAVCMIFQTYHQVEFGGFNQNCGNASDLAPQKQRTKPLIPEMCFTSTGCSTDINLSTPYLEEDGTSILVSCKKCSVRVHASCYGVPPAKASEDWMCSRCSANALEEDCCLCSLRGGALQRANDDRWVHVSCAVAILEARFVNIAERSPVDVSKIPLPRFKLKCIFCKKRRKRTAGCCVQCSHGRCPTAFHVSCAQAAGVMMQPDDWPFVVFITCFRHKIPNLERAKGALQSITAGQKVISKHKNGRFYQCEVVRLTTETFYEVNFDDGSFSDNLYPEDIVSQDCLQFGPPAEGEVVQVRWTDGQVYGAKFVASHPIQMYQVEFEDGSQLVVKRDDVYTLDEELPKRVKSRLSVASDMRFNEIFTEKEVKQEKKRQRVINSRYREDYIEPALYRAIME
VDR inh: inhibitors of human vitamin D receptor; P11473; VDR-SRC2-3 peptide fluorescence polarization, 2 h; Potency, µM, usual class: inhibitors; actives 0.93% (n = 400,000)
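Reagent solutions, kept cold and dark, are dispensed first; compounds are then pinned in at 23 nl, plates briefly spun, and incubated 2 h at ambient temperature. Inhibition of VDR–SRC2-3 peptide binding is read by fluorescence polarization.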
L3MBTL1 block: inhibitors of human L3MBTL1; actives 0.66% (n = 230,000); AlphaScreen L3MBTL1–H3K9me1 peptide binding; Potency, µM (top dose mostly 57.1 µM), hits mostly inhibitors; also: nearly all actives have a fitted effect of over 60% in size
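AlphaScreen proximity signal between nickel-chelate acceptor and streptavidin donor beads (final 10 ug/mL) reports binding of 50 nM L3MBTL1 to 75 nM biotin-H3 K9me1 peptide; complex incubated with compounds 30 min at room temperature; cefsulodin titration as control.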
BAZ2B inh: inhibitors of human BAZ2B bromodomain; Q9UIF8; actives 4.4% (n = 360,000); AlphaScreen BAZ2B-H3K14Ac peptide displacement; Potency, µM (series often up to 114 µM), most hits filed as inhibitors; AID 504333; also: nearly all actives have a fitted effect of over 60% in size
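Multi-concentration screen (max 110 uM) measuring displacement of acetylated histone H3 peptide from BAZ2B by AlphaScreen, using 50 nM protein, 50 nM peptide and 10 ug/mL streptavidin donor plus Ni-chelate acceptor beads.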
HP1b chromo inh: HP1-beta chromodomain-methylated histone interaction inhibition; P83916; AlphaScreen HP1-beta / biotin-H3K9me3 peptide binding; Potency, µM (highest dose often 114 µM), usual class: inhibitors; actives 0.56% (n = 390,000); also: nearly all actives have a fitted effect of over 70% in size
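AlphaScreen: HP1-beta (50 nM) preformed 30 min with biotin-H3(1-18)K9me3 peptide (50 nM) in PBS pH 7.4, 0.01% Tween-20. Compound added for 30 min at RT, then streptavidin donor/nickel chelate acceptor beads (10 ug/mL) for 30 min.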
Of the large screens only hits and unclear results are named; the others gave an inactive call; ! = not active in a repeat. Calls follow the shape of the dose curve; as a rule, active = well fitted curve in the direction sought with a large enough effect; inconclusive = small, poorly fitted or top-dose-only effect, or another doubt; inactive = no such curve, though single readings can be large; an effect the other way counts as inactive or inconclusive.

CCn1c(-c2ccc([N+](=O)[O-])cc2)n[nH]c1=S	JMJD2A Tudor inh 3.5µM
O=C(NCc1ccccn1)C1CC(c2ccccc2O)=NO1 (stereo unspecified)	none
Clc1ccc(C2Nc3cccc4cccc(c34)N2)c(Cl)c1	JMJD2A Tudor inh 35.5µM, HP1b chromo inh inconclusive (no result: L3MBTL1 block, BAZ2B inh)
O=C(CN(C(=O)c1csnn1)c1ccc2c(c1)OCCO2)NCc1ccccc1	none (no result: L3MBTL1 block)
COc1ccccc1OCC(=O)NCCCn1ccnc1	L3MBTL1 block inconclusive, BAZ2B inh 79µM
C=CCc1ccccc1OCc1nc2ccccc2n1CC	none (no result: PLK1 PBD inh, L3MBTL1 block)
CCc1ccc(S(=O)(=O)c2nnn3c2nc(Nc2ccc(F)cc2)c2cc(Cl)ccc23)cc1	none (no result: PLK1 PBD inh, L3MBTL1 block)
CCOC(=O)C1Nc2ccccc2C2C(O)C(O)CC12 (stereo unspecified)	PLK1 PBD inh 38µM, JMJD2A Tudor inh 50µM (no result: L3MBTL1 block, BAZ2B inh)
CCCN1C(=O)SC(CC(=O)Nc2ccccc2)C1=O (stereo unspecified)	none
COc1ccccc1CNC(=O)c1c(O)nc2cc(C)ccn2c1=O	none (no result: PLK1 PBD inh, L3MBTL1 block)
CSc1n[nH]c2nc3c(c(=O)n12)C1(CCCCC1)Cc1ccccc1-3	PLK1 PBD inh 24µM
COc1ccc(CNC(=O)CC2C[C@H](C(=O)N3CCOCC3)[C@@]3(CCC4CCCC4)c4[nH]c5ccccc5c4CCN3C2=O)cc1OC (stereo partly specified)	JMJD2A Tudor inh inconclusive (no result: BAZ2B inh)
C=CCNCc1cccn1-c1sc2c(c1C#N)CCCC2	JMJD2A Tudor inh 3.2µM, BAZ2B inh inconclusive, HP1b chromo inh inconclusive (no result: L3MBTL1 block)
COc1ccc(OC)cc1	none (no result: BAZ2B inh)
O=C(CN1C(=O)N/C(=C\c2ccccc2OCc2ccc(C(=O)O)cc2)C1=O)Nc1ccc(F)cc1	BAZ2B inh 71µM, HP1b chromo inh inconclusive (no result: L3MBTL1 block)
O=C(Oc1cccc2cccnc12)c1ccccc1	none (no result: PLK1 PBD inh, JMJD2A Tudor inh, L3MBTL1 block, BAZ2B inh, HP1b chromo inh)
CCOC(=O)c1c(S(=O)(=O)Nc2ccc(C)cn2)c(C)n(C)c1C	PLK1 PBD inh 21.2µM, JMJD2A Tudor inh inconclusive, VDR inh inconclusive (no result: L3MBTL1 block)
O=S(=O)(Nc1ccc(-c2ccc(N3CCCCCC3)nn2)cc1)c1ccc(C(F)(F)F)cc1	none (no result: PLK1 PBD inh, L3MBTL1 block)
O=C(C[n+]1cn(C(F)F)c2ccccc21)c1ccc(Br)cc1	PLK1 PBD inh inconclusive, BAZ2B inh 50µM
Cc1ccc(Nc2nc(C)c(NC(=O)c3ccc(C)cc3)c(Nc3ccc(C)cc3)n2)cc1	JMJD2A Tudor inh inconclusive (no result: PLK1 PBD inh, L3MBTL1 block)
O=C(CSc1ccc(-c2ccccn2)nn1)NC1CCCC1	JMJD2A Tudor inh 3.2µM, BAZ2B inh 3.2µM (no result: L3MBTL1 block)
S=c1[nH]nc(-c2ccco2)n1/N=C/c1ccccn1	BAZ2B inh 50.1µM (no result: PLK1 PBD inh, JMJD2A Tudor inh, VDR inh, HP1b chromo inh)
Cc1cc(C)n(CC(O)Cn2c(C)c(C)c3ccccc32)n1 (stereo unspecified)	JMJD2A Tudor inh 3.5µM, BAZ2B inh 35µM, HP1b chromo inh inconclusive (no result: L3MBTL1 block)
CCOC(=O)N1CCc2c(sc(NCc3ccc(N(CC)CC)cc3)c2C(=O)Nc2cc(OC)ccc2OC)C1	JMJD2A Tudor inh inconclusive, BAZ2B inh 7.9µM, HP1b chromo inh inconclusive (no result: PLK1 PBD inh, L3MBTL1 block)
Cc1ccc(NC(=O)CCS(=O)(=O)c2ccc(Br)s2)cc1	PLK1 PBD inh 26.7µM, JMJD2A Tudor inh inconclusive (no result: L3MBTL1 block)
Cc1ccc(-c2ccc(/C=N\n3cnnc3)o2)c(Br)c1	JMJD2A Tudor inh inconclusive
O=S(=O)(c1ccccc1)N1N=C(c2cccs2)CC1c1ccc(F)cc1 (stereo unspecified)	PLK1 PBD inh 21µM
COc1ccc(CNC(=O)c2cnc3sc(N4CCCCCC4)nn3c2=O)cc1	none (no result: PLK1 PBD inh, L3MBTL1 block)
O=C(CN1CCc2ccccc21)NC(=O)NCc1ccccc1	PLK1 PBD inh 27µM (no result: BAZ2B inh)
Nc1cc(-c2ccc(Cl)cc2)nn1S(=O)(=O)c1cccc2nsnc12	JMJD2A Tudor inh 45µM, BAZ2B inh inconclusive (no result: L3MBTL1 block)
CC1CCC2C(=O)N(c3ccc(C(=O)Oc4cccc5cccnc45)cc3)C(=O)C2C1 (stereo unspecified)	JMJD2A Tudor inh 56µM, L3MBTL1 block inconclusive, BAZ2B inh 50µM
Cn1c(/C=C/c2ccc(Br)cc2)c([N+](=O)[O-])c(=O)n(C)c1=O	VDR inh 50µM (no result: L3MBTL1 block)
CCCC(=O)NC(c1ccc(Cl)cc1)c1ccc2cccnc2c1O (stereo unspecified)	none
Cn1cccc1/C=N/NC(=O)c1ccco1	none (no result: L3MBTL1 block)
CO/N=C(/CN1CCCCC1)c1ccc(Cl)cc1	BAZ2B inh inconclusive (no result: L3MBTL1 block)
Cc1cc(C)c(S(=O)(=O)NCC2CCC(C(=O)NCCCN3CCC(C)CC3)CC2)c(C)c1 (stereo unspecified)	PLK1 PBD inh 24µM, VDR inh inconclusive (no result: L3MBTL1 block)
CCN(CC)C(=O)C1CCCN(c2ncnc3c2c(-c2ccccc2)cn3-c2cccc(C)c2)C1 (stereo unspecified)	JMJD2A Tudor inh inconclusive, BAZ2B inh inconclusive (no result: PLK1 PBD inh, L3MBTL1 block)
Cc1cccc(N2CCN(C(=O)CN3C(=O)COc4ccc(S(=O)(=O)N5CCC(C)CC5)cc43)CC2C)c1 (stereo unspecified)	none (no result: PLK1 PBD inh, L3MBTL1 block)
CC1=C(/C=N/Nc2ccc([N+](=O)[O-])cc2[N+](=O)[O-])C(C)(C)CCC1	JMJD2A Tudor inh 2.8µM, L3MBTL1 block inconclusive, BAZ2B inh 3.5µM, HP1b chromo inh 8.9µM
COc1ccc(C2c3[nH]c4ccccc4c3CCN2CCCn2cccn2)c(F)c1 (stereo unspecified)	L3MBTL1 block inconclusive
Cc1ccc(C)c(CN2C(=O)c3ccccc3S(=O)(=O)c3ccc(C(=O)N4CCN(c5ccccc5F)CC4)cc32)c1	none (no result: PLK1 PBD inh, L3MBTL1 block)
CCOc1ccc(NC(=O)CCS(=O)(=O)c2ccc(Br)s2)cc1	JMJD2A Tudor inh inconclusive (no result: PLK1 PBD inh, L3MBTL1 block)
O=C(Nc1cccc2ccccc12)c1ccc([N+](=O)[O-])o1	none
CSc1ccc(S(=O)(=O)NCc2ccc(Cl)cc2Cl)cc1	none (no result: L3MBTL1 block)
c1ccc2[nH]c(CN3CCOCC3)nc2c1	none (no result: L3MBTL1 block)
Cc1cc2nc(-c3ccc(SCc4ccc(C(=O)O)cc4)nc3)[nH]c2cc1C	PLK1 PBD inh 19µM, JMJD2A Tudor inh inconclusive, BAZ2B inh 32µM
